Consider 1 sequence from article PMC7862700, “An all-to-all approach to the identification of sequence-specific readers for epigenetic DNA modifications on cytosine”.

Holding throughout (test): DAPPL (digital affinity profiling via proximity ligation, sequencing); 10 mM Tris-HCl pH 7.5, 50 mM NaCl, 1 mM DTT, 4% glycerol, room temperature, 30 min; GST-TFs on glutathione beads, 16-mer random dsDNA library, 0.1% formaldehyde crosslink after washing; high values mean tight binding
What all share (details): protein: recombinant; tags: N-terminal GST; dsDNA, one strand shown

One assay has as its target T1, FLI1 (Homo sapiens, UniProt Q01543 1-452).
T1 sequence: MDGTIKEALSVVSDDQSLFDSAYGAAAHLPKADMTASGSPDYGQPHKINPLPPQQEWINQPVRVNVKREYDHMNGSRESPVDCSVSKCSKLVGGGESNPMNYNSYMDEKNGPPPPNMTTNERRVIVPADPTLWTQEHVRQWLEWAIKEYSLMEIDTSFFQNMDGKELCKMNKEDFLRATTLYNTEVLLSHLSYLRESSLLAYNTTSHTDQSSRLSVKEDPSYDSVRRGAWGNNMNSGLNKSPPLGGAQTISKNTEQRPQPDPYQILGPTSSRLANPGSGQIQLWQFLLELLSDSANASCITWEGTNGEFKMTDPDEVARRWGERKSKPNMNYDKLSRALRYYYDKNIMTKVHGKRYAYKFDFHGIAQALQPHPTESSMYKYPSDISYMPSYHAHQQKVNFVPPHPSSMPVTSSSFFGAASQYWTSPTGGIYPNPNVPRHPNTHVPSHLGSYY
Put shortly:
(§1)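 In yeast, human transcription factors were expressed with a GST fusion, then pulled down on glutathione beads and given DNA barcodes. Pooled with a tag-only sample, they were exposed to 200 nmole of a 16-mer random double-stranded DNA library (Tris/NaCl/DTT/glycerol buffer, room temperature, 30 min), washed, crosslinked with 0.1% formaldehyde, proximity-ligated using BsaI/T4 ligase for 1 h at 37 °C, PCR-amplified and read on an Illumina NextSeq500. Each hexamer's frequency of reads for a factor, divided by the matching frequency for the tag-only sample, gives the binding signal.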

The target in the next assay is T2, ELK1 (Homo sapiens, UniProt P19419 1-428).
T2 sequence: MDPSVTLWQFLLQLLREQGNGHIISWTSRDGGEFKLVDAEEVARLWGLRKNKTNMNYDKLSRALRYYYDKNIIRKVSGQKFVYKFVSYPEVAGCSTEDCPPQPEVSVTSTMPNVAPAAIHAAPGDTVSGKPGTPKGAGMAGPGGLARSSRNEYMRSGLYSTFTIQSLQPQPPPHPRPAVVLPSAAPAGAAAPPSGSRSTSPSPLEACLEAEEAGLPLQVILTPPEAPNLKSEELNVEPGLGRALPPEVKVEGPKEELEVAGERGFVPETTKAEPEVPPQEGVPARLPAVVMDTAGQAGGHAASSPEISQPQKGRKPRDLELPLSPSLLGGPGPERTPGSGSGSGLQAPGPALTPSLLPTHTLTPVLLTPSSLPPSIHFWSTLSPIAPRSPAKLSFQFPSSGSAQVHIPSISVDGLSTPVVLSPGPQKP
Put shortly:
as §1

The next assay addresses T3, GABPA (Homo sapiens, UniProt Q06546 1-454).
T3 sequence: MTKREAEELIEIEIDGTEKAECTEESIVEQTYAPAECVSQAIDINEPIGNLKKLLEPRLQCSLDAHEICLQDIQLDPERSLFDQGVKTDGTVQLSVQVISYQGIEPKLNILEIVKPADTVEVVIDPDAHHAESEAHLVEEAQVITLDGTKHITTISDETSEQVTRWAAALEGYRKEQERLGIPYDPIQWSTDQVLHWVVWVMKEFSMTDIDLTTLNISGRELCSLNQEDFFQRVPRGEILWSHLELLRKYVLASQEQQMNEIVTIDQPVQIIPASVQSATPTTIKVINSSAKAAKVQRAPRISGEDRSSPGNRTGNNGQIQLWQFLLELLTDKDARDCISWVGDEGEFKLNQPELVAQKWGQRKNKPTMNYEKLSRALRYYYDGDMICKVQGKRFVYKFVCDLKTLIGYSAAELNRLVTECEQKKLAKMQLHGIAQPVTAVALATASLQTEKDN
Put shortly:
as §1

The target of another assay is T4, ERG (Homo sapiens, UniProt P11308 1-479).
T4 sequence: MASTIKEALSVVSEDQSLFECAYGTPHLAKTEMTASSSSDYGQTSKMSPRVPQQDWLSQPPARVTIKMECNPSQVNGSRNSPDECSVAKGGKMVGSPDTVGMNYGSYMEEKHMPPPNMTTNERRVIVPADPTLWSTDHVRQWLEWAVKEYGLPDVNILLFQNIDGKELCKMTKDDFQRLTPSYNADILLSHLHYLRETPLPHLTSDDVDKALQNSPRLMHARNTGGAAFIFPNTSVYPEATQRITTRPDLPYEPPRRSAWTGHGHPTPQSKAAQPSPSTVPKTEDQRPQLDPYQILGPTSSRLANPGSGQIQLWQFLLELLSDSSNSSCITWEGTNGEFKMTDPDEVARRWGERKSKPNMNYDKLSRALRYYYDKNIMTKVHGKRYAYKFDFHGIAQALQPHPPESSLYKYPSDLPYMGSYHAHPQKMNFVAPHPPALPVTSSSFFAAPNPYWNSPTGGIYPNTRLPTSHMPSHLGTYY
Put shortly:
as §1

A further assay has as its target ELF1 (Homo sapiens, UniProt P32519 1-619). Put shortly: as §1
For another assay, the target named is T5, EHF (Homo sapiens, UniProt Q9NZC4 1-300).
T5 sequence: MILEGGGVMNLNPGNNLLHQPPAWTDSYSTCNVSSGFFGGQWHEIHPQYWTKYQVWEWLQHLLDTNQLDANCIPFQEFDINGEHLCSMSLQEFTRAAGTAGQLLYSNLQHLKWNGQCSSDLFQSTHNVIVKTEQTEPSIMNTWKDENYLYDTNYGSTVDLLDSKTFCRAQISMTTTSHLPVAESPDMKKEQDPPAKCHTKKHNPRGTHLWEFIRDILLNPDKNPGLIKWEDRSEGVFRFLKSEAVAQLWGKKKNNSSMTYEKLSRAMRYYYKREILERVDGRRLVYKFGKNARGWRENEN
Put shortly: as §1

In a further assay the target is SPI1 (Homo sapiens, UniProt P17947 1-270). Summed up:
as §1

The target of a further assay is SPIB (Homo sapiens, UniProt Q01892 1-262). Summed up: as §1
The next assay deals with T6, ELK3 (Homo sapiens, UniProt P41970 1-407).
T6 sequence: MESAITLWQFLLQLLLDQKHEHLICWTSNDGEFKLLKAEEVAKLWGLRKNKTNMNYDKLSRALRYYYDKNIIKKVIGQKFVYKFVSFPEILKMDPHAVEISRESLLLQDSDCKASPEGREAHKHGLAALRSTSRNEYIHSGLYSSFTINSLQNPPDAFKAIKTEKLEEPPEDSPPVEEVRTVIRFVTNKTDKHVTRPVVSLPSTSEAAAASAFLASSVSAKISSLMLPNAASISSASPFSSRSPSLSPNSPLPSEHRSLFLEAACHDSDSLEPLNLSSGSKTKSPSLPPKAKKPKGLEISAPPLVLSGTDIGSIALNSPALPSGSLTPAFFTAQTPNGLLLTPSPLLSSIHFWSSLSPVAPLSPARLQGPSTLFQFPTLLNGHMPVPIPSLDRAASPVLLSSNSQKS
Summed up:
as §1

Chain of ELF1 (P32519 whole entry): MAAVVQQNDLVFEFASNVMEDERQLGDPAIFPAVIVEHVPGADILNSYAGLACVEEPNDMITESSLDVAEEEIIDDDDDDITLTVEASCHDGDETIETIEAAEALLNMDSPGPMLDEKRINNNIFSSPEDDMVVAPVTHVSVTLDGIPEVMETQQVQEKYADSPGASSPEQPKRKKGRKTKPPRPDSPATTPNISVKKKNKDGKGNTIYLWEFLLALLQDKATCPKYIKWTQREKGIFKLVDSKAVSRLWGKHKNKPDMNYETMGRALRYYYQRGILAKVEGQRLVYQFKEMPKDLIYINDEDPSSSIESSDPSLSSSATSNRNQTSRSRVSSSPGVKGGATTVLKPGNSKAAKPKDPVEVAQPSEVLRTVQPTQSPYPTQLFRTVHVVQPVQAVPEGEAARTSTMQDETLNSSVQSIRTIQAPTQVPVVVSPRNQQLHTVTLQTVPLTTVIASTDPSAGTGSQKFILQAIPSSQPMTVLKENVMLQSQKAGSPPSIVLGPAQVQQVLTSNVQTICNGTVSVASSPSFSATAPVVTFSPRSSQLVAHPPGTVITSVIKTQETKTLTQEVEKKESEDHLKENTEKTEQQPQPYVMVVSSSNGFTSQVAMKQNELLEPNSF
Chain of SPIB (Q01892 whole entry): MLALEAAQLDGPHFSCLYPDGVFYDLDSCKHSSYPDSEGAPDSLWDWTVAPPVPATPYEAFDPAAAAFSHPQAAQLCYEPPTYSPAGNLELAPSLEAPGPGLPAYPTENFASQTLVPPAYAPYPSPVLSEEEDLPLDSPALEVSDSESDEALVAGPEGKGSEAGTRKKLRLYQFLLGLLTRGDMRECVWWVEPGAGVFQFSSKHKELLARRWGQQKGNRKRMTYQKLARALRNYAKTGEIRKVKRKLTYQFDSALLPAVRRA

With GTCTTA, the binding signal was 1.1 fold enrichment (6-mer frequency, TF over GST control) with FLI1; 1.14 fold enrichment (6-mer frequency, TF over GST control) with ELK1; 1.08 fold enrichment (6-mer frequency, TF over GST control) with GABPA; 1.06 fold enrichment (6-mer frequency, TF over GST control) in the assay with ERG; 1.11 fold enrichment (6-mer frequency, TF over GST control) in the assay with ELF1; 1.08 fold enrichment (6-mer frequency, TF over GST control) in the assay with EHF. The binding signal with SPI1 is 1.14 fold enrichment (6-mer frequency, TF over GST control); with SPIB it was 1.14 fold enrichment (6-mer frequency, TF over GST control); in the assay with ELK3, 1.06 fold enrichment (6-mer frequency, TF over GST control).
